Bioassay records deposited in PubChem by National Center for Advancing Translational Sciences (NCATS).
SW480 rerep – inducers of DNA re-replication in SW480 colon cancer cells; AID 624297; SW480 DNA re-replication, Hoechst DNA content imaging, 48 h; 340,000 tested, 1.8% active; Potency, µM (series often up to 46.1 µM), without a hit: at the highest dose re-replication activation, actives largely listed as activators; further: % of control where 0% means no effect; nearly all actives have a fitted effect of over 55% in size
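Cells (250 per well) received 23 nL compound or DMSO by pin tool and were kept 48 hr at 37 C, 5% CO2. Nuclei were then stained with Hoechst for 40 min and scanned for DNA content.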
MCF10A rerep – induces DNA re-replication in MCF 10a normal breast cells; Potency, µM (titrated, usually from 46.1 µM), for the others: top-dose activity, positive = re-replication, usual class: activators; MCF 10A DNA re-replication, Hoechst nuclear intensity, 48 h; 350,000 tested, 2.9% active; further: % of control where 0% means no effect; nearly all actives have a fitted effect of over 50% in size
KB-V1 MDR tox – KB-V1 MDR subline cytotoxicity; KB-V1 MDR cells viability, CellTiter-Glo, 72 h; Potency, µM (doses to about 46.1 µM), hits mostly cytotoxic; 400,000 tested, 3.4% active; further: on the % scale 0 is the no-effect control and ±100 the full control effect; nearly all actives have a fitted effect of over 60% in size
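Readout: CellTiter-Glo luminescence, 10 min after addition. Cells: KB-V1 MDR subline, 72 h at 37 degrees C with compound. Analysis: corrected, normalized data fitted to concentration-effect curves.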
KB-3-1 tox – KB-3-1 parental cell cytotoxicity | 400,000 tested, 1.4% active | Potency, µM (highest dose often 46.1 µM), most hits filed as cytotoxic | KB-3-1 viability, CellTiter-Glo ATP luminescence, 72 h; further: on the % scale 0 is the no-effect control and ±100 the full control effect; nearly all actives have a fitted effect of over 60% in size
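Parental KB-3-1 adenocarcinoma cells in phenol-red-free DMEM with 10% FBS were pin-treated with compounds at several concentrations, incubated 72 h at 37 °C, and viability read by CellTiter-Glo luminescence; concentration-effect curves were fitted after normalization.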
ELG1 DNA repair – ELG1-dependent DNA repair inhibition; Potency, µM (series often up to 46.1 µM), inactives show at the top dose activity change, negative = inhibition, hits mostly inhibitors; 330,000 tested, 2.3% active; HEK293T ELG1-luciferase reporter, luminescence, 16 h; DNA damage induced by 5-fluorouridine; further: on the % scale 0 is the no-effect control and ±100 the full control effect; nearly all actives have a fitted effect of over 55% in size
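Overnight (16 hr) co-exposure of 2,000 cells/well to 5-fluorouridine and compound at 37 °C preceded detection. Luciferase was quantified via ONE-Glo luminescence; loss of signal denotes inhibition.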
An asterisk follows results filed as active; i = inactive; ? = inconclusive; nt = not tested or not shown; [ ] = remark or other dose. Compounds with a hit are over-represented: about 8.1% of the library has one in this group of screens. The call rests on the fitted dose curve; in most records, active means well fitted curve in the direction sought with a large enough effect; inconclusive means small, poorly fitted or top-dose-only effect, or another doubt; inactive means no such curve, though single readings can be large; an effect the other way counts as inactive or inconclusive. Potency means the concentration at half of the fitted maximal effect.

SMILES | SW480 rerep | MCF10A rerep | KB-V1 MDR tox | KB-3-1 tox | ELG1 DNA repair
CCc1ccc(Nc2nnc(SCC(=O)Nc3sccc3C(N)=O)s2)cc1 | ? | 16.4µM* | ? | ? | ?
CCOC(=O)c1cnc(SC)nc1Nc1cccc2ccccc12 | 6.6% | ? | 11.6µM* | i | -28.4%
CCn1c2ccccc2c2cc(NC(=O)c3cccc([N+](=O)[O-])c3C)ccc21 | 10.3µM* | 18.4µM* | ? | ? | ?
COC(=O)c1c(C(=O)OC)c(-c2cccc(F)c2)n2c1CS(=O)(=O)C2 | 9.0% | -0.1% | i | i | 0.0%
Cc1cc(C)c(NC(=O)CSc2nnc(-c3ccncc3)n2Cc2ccco2)c(Cl)c1 | -4.1% | -0.3% | 23.1µM* | ? | 0.0%
CSC(=S)NCc1cccnc1 | 3.66µM* | 3.26µM* | i | 25.9µM* | -3.2%
CNc1oc(-c2ccc(Cl)cc2)nc1P(=O)(c1ccccc1)c1ccccc1 | 15.1% | 16.4µM* | ? | ? | -1.1%
COc1ccc(N2CCN(S(=O)(=O)c3cc4c(cc3C)N(C(C)=O)CCO4)CC2)cc1 | -2.5% | 4.5% | i | i | ?
O=C(Nc1ccccc1Br)N1CCN2CCCCC2C1 (stereo not given) | nt | nt | i | i | nt
CCNC(=S)NC1CC2CCCC(C1)N2CCc1ccccc1 (stereo not given) | ? | 0.731µM* | i | i | ?
O=C(CSc1nnnn1-c1ccccc1)NCCCN1CCCC1=O | -9.6% | -13.4% | i | i | 0.0%
O=C(Nc1ncc(Cc2cccc(Cl)c2)s1)c1cccs1 | 13.7% | ? | 13µM* | ? | ?
COc1ccc(N2CCN(CC(=O)N3CCC(C)CC3)CC2)cc1 | -1.6% | 4.9% | 18.4µM* | i | -6.7%
Cc1ccc(-c2nn3c(C)nnc3s2)cc1NC(=O)c1ccc(-c2cccc(Cl)c2)o1 | ? | ? | ? | ? | 18.4µM*
CCN(CC(=O)Nc1ccc(OC)c(OC)c1)S(=O)(=O)c1ccc(C)cc1 | -5.2% | 0.8% | 13µM* | i | ?
CCC(Oc1ccccc1F)C(=O)N1CCC(c2nc3ccccc3s2)CC1 (stereo not given) | nt | nt | i | i | nt
O=C(O)CCN1CC2([N+](=O)[O-])CC=C(OCCO)C([N+](=O)[O-])(C1)C2 (stereo not given) | 3.66µM* | -0.4% | i | i | -10.6%
Cc1cc(/C=N/NC(=O)Cn2c3ccccc3c(=O)c3ccccc32)c(C)n1-c1ccc(Cl)cc1 | 15.9% | 11.6µM* | i | ? | -10.3%
CCc1nc2ccccc2c(C(=O)OCC(=O)Nc2ccc(S(=O)(=O)N3CCOCC3)cc2)c1C | 7.4%[9.22 µM] | 39.8% | i | i | 18.4µM*
Nc1ncnc2c1ncn2[C@@H]1O[C@H](CNC(=O)[C@@H](N)C2CCCCC2)[C@@H](O)[C@H]1O | 4.3% | ? | i | i | 5.5%
O=c1c2ccccc2nc(/C=C/c2ccccc2)n1CCCO | ? | 3.0% | ? | i | -28.2%
CCOC(=O)c1c(NC(=O)CN2C(=O)NC3(CCCCC3C)C2=O)sc(C)c1C (stereo not given) | -0.3% | ? | ? | i | ?
O=C(Nc1nc2c(s1)CCCC2)c1cccnc1 | -11.0% | -6.3% | ? | i | ?
O=C(C1CCN(CCc2ccccc2)CC1)N1CCOCC1 | 4.6% | 3.0% | i | i | nt
Cc1ccc(Cl)cc1N1CCN(CCNC(=O)Nc2ccc(Cl)cc2)CC1 | nt | nt | i | i | nt
SMILES | SW480 rerep | MCF10A rerep | KB-V1 MDR tox | KB-3-1 tox | ELG1 DNA repair
O=C(NCC(=O)N(CC1CCCO1)C1(C(=O)NC2CCCCC2)CCCCC1)c1ccccc1 (stereo not given) | 1.7% | 1.4% | 3.26µM* | i | 12.2%
O=C(CC1CCCC1)N1CCN(S(=O)(=O)c2cccc(Br)c2)CC1 | nt | nt | i | i | nt
CCCC1OC2C[C@@H]3[C@H]4CCC5=CC(=O)C=C[C@]5(C)[C@H]4C(O)C[C@]3(C)[C@]2(C(=O)CO)O1 (stereo not given in full) | nt | nt | i | i | nt
CCOCCCNC(=O)c1c(N)n(-c2ccc3c(c2)OCO3)c2nc3ccccc3nc12 | 9.2µM* | 23.1µM* | i | i | -4.7%
COc1ccc(OCC(=O)OC(C)CN2CCCCC2)cc1 (stereo not given) | -92.5% | 0.8% | i | i | 0.0%
CC(=O)C(Cc1ccccc1)NC(=O)COC(=O)c1ccc(-n2cnnn2)cc1 (stereo not given) | -7.8% | 1.8% | i | i | 12.7%
Cc1ccc(-n2nc3ccc(NC(=O)c4ccco4)cc3n2)cc1 | 0.6% | 11.0% | i | i | ?
Cc1cn2c(=O)c(S(=O)(=O)NCc3ccccc3Cl)c(C)nc2s1 | nt | nt | i | i | nt
Cc1cc(C)c2c(C)c(C(=O)NCc3ccncc3)oc2c1 | -9.0% | 2.5% | ? | i | -20.3%
COc1cccc(C(=O)NCCS(=O)(=O)N2CCC(C)CC2)c1 | -4.2% | 6.2% | 23.1µM* | i | 9.2%
CCN(CC)CCn1c2ccccc2c2nc3ccc([N+](=O)[O-])cc3cc21 | 20.6µM* | ? | i | i | ?
O=C(NCCCc1ccccc1)c1cc(COc2ccc(F)cc2Cl)on1 | -12.8% | 18.5% | ? | i | 1.7%
CC(C)CN(C(=O)CCC(=O)OCc1ccc(Cl)cc1Cl)c1c(N)n(CC(C)C)c(=O)[nH]c1=O | -4.7% | 9.8% | i | i | 1.6%
COc1nc(OC)nc(N2CCC(C(=O)NCc3cccs3)CC2)n1 | -16.0% | -1.5% | 18.4µM* | i | ?
COCc1nc2ccccc2n1Cc1ccc(C(C)(C)C)cc1 | nt | nt | i | i | nt
CCc1ccc(/C(C)=N\Nc2ccc([N+](=O)[O-])cc2)cc1 | 14.6µM* | 9.2µM* | i | i | ?
Cc1ccc(C)c(NC(=O)C(Sc2nc3ccc(C)cc3[nH]2)c2ccccc2)c1 (stereo not given) | ? | 20.6µM* | i | i | ?
CC(C)=CCC/C(C)=C/C=C/C(C)=C/C=C/C(C)=C/C=C/C=C(C)/C=C/C=C(C)/C=C/C=C(\C)CCC=C(C)C | 18.8µM* | ? | nt | nt | nt
CCCc1cc(-c2[nH]ncc2-c2ccc3c(c2)OCCCO3)c(O)cc1O | -0.5% | 80.6% | ? | ? | 20.6µM*
O=c1c2cc(N3CCOCC3)ccc2[nH]c(=S)n1Cc1ccccn1 | -2.4% | ? | i | i | -2.2%
